According to PubChem BioAssay (NCI):
About 83,000 compounds went through this panel and 20% of them were active in at least one assay; those are over-represented in the sample as a whole.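 48-hour exposure, single concentration, 96-well plates; percent growth endpoint where 0 means no net growth. Active: below 10.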 Values without a mark were called inactive. Active and inactive are the calls of the source.

Experiments:
Assay in all cases: NCI-60 one-dose screen, 48 h (100 = growth as untreated, 0 = no growth, -100 = all killed)
Conditions in all cases: 10 µM unless noted
HT29 colon = system: HT29 colon
SNB-75 CNS = system: SNB-75 CNS
SNB-19 CNS = system: SNB-19 CNS
U251 CNS = system: U251 CNS
SK-MEL-5 melanoma = system: SK-MEL-5 melanoma
UACC-62 melanoma = system: UACC-62 melanoma
LOX IMVI melanoma = system: LOX IMVI melanoma
SK-MEL-28 melanoma = system: SK-MEL-28 melanoma
SK-MEL-2 melanoma = system: SK-MEL-2 melanoma
SN12C renal = system: SN12C renal
UO-31 renal = system: UO-31 renal
TK-10 renal = system: TK-10 renal
ACHN renal = system: ACHN renal
CAKI-1 renal = system: CAKI-1 renal
A498 renal = system: A498 renal
CCRF-CEM leukemia = system: CCRF-CEM leukemia
MOLT-4 leukemia = system: MOLT-4 leukemia
SR leukemia = system: SR leukemia
EKVX NSCLC = system: EKVX NSCLC

| SMILES | growth (HT29 colon) | growth (SNB-75 CNS) [%] | growth (SNB-19 CNS) [%] | growth (U251 CNS) | growth (SK-MEL-5 melanoma) | growth (UACC-62 melanoma) | growth (LOX IMVI melanoma) | growth (SK-MEL-28 melanoma) | growth (SK-MEL-2 melanoma) | growth (SN12C renal) | growth (UO-31 renal) | growth (TK-10 renal) | growth (ACHN renal) | growth (CAKI-1 renal) | growth (A498 renal) | growth (CCRF-CEM leukemia) | growth (MOLT-4 leukemia) | growth (SR leukemia) | growth (EKVX NSCLC) [%] |
| --- | --- | --- | --- | --- | --- | --- | --- | --- | --- | --- | --- | --- | --- | --- | --- | --- | --- | --- | --- |
| O=C1c2ccccc2C(=O)c2c1cccc2-n1nnc2ccccc21 | 106% | 90.8 | 104 | 99.8% | 112% | 103% | 100% | 118% | 79.3% | 106% | 76% | 121% | 103% | 105% | 88.4% | 80.9% | 96% | 104% | – |
| NC(=O)c1ccccc1NC(=O)c1ccccc1Cl | 118% | 92.8 | 98.4 | 106% | 106% | 97.4% | 106% | 112% | – | 101% | 82.8% | 141% | 104% | 98.3% | 98.3% | 97.3% | 63.7% | -9.77% (active) | – |
| COc1cc2c(cc1OCCCCCn1c(-c3ccc(OCc4ccccc4)cc3)nc3cc(N4CCOCC4)ccc31)N=C[C@@H]1CCCN1C2=O | -13.7% (active) | 12.1 | 34.7 | -24.4% (active) | -66.7% (active) | -76.5% (active) | -29.7% (active) | -19% (active) | – | 23.2% | 0.0572% (active) | -13.3% (active) | -54.5% (active) | 18.5% | -74.7% (active) | 8.03% (active) | 23.7% | 137% | 52.5 |
| O=C(Nc1ccc(Cl)cc1)c1cc2c(cc1O)[nH]c1ccccc12 | 1.2% (active) | 38.3 | 36.9 | 22.1% | 0.256% (active) | 10.2% | 30.4% | 38.6% | 22.3% | 20.1% | 39.9% | – | 22.2% | 10.2% | 29.8% | 18.1% | – | 1.22% (active) | 10.8 |
| CC/C=C\C=C/C(=O)N/C=C/CC1Cc2cccc(O)c2C(=O)O1 (stereo not given) | 44.1% | 18.7 | 56 | 57.7% | 13% | 61.4% | 75% | 76.9% | 95.8% | 101% | – | 109% | 145% | 69.5% | 47.9% | – | – | -67.6% (active) | 88.8 |
| COc1ccc(-c2nn(-c3ccccc3)cc2/C=C2\SC(=S)N(CCc3ccc(O)cc3)C2=O)cc1 | 101% | 81 | 93.6 | 90.5% | 88.1% | 60.3% | 72.9% | 98.6% | – | 81.9% | 60% | 94.2% | 87.5% | 51.2% | 62.6% | 76.5% | 68.3% | 75.8% | 84.6 |
| NC(=O)N/N=C/c1ccc(Br)o1 | 102% | 105 | 111 | 106% | 101% | 104% | 94.2% | 105% | – | – | 86.1% | 101% | 106% | 98.4% | 97.5% | 108% | 97.9% | 97.6% | 101 |
| CN1COc2ccc3ccccc3c2C1 | 99.2% | 72.1 | 104 | 92% | 105% | 85% | – | 98.6% | 93.2% | 87.5% | 32.3% | 105% | 89% | 90.9% | 102% | – | 90.6% | – | 96.1 |
| CC(=O)n1c2ccccc2c2ccccc21 | 105% | 97.6 | 113 | 104% | 108% | 114% | – | 107% | 123% | 107% | 83.6% | 115% | 117% | 97.5% | 95.1% | – | 104% | – | 103 |
| CC(C)c1ccc(C(=O)Nc2sc3c(CN(C)C)c(O)ccc3c2C(N)=O)cc1 | 2.74% (active) | 48.5 | 84.4 | 34.3% | 88.3% | 104% | -88.3% (active) | 84.2% | – | 55.9% | 34.1% | 97.4% | 61.3% | 79.6% | 82.5% | -17.9% (active) | 15.2% | -2.24% (active) | 86.7 |
| Cc1[nH]n(C(N)=S)c(=O)c1N=Nc1ccc(F)c(Cl)c1 | 147% | 119 | 164 | 108% | 95% | 84.6% | 110% | 116% | – | 95.8% | 73.9% | 125% | 104% | 103% | 128% | -8.05% (active) | 76.9% | 80.2% | 96.6 |
| Cc1c(C)c(N2C(=O)C=CC2=O)c(C)c(C)c1N1C(=O)C=CC1=O | 110% | 101 | 97.3 | 112% | 109% | 106% | – | 81.6% | 109% | 104% | – | 119% | 108% | 101% | 78.2% | – | 72.4% | – | 101 |
| CCCCn1c(Cc2ccc(Cl)cc2)nc2cc(OC)c(OC)cc2c1=O | 107% | 104 | 150 | 88.5% | 41% | 52.5% | 79.9% | 116% | – | 83.6% | 54.4% | 102% | 75.8% | 72.5% | 101% | -68.8% (active) | -48.7% (active) | 59.4% | 59.1 |
| O=C(Nc1ccc(Oc2ccc(NC(=O)Nc3ccc([N+](=O)[O-])cc3)cc2)cc1)Nc1ccc([N+](=O)[O-])cc1 | 8.5% (active) | 42.6 | 29.7 | 17.6% | -76.1% (active) | 15.6% | 12.4% | 24.8% | -27.5% (active) | 12.1% | – | 15.1% | 10.2% | 13.9% | 13% | -32% (active) | -26.4% (active) | -3.7% (active) | 17.1 |
| Cc1nc2cc(NC(=O)CN3CCN(CCN4C(=O)c5cccc6cccc(c56)C4=O)CC3)ccc2s1 | 33.6% | 57.1 | 44.7 | 43.4% | 39.4% | 62.5% | 39.9% | 86.4% | 73% | 39.8% | 53.6% | – | 33.9% | 72.9% | – | 31.7% | – | 22% | 69.9 |
| O=C(/C=C/c1cccnc1)/C=C/c1cccnc1 | -55.2% (active) | 24.7 | 21.5 | -34.9% (active) | 21% | -69.4% (active) | -84% (active) | -78.4% (active) | – | 4.41% (active) | -81.9% (active) | 17.3% | 13% | -20.5% (active) | 93.1% | -48.4% (active) | -22.8% (active) | -57.3% (active) | 43.3 |
| CCn1c2ccccc2c2ccc(C(C)=O)cc21 | 95.9% | 94.9 | 106 | 101% | 94.4% | 97.9% | – | 106% | 112% | 114% | 106% | 105% | 98.1% | 94.1% | 83.8% | – | 96.8% | 97.8% | – |
| O=C1OCCCCCCCCCC#Cc2ccccc21 | 70.8% | 88.7 | 98.6 | 115% | 89% | 99.2% | 140% | 110% | 109% | 113% | – | 122% | 145% | 97.1% | 98.3% | – | 85.7% | 87.4% | 115 |
| CCC(C)CC(C)C(=O)c1c(O)ccn(OC)c1=O (stereo not given) | 124% | 88 | 78 | 60.6% | 84% | 92.3% | 32.4% | 77.6% | 102% | 69.7% | 58.3% | 98.7% | 46.1% | 92.9% | 98.7% | 39.8% | 68.1% | 47.1% | – |
